Measured values reported in PubChem BioAssay AID1159580 (chemical genetic matrix, 2015).
Several values for one entry are separate records, joined by “and”; a condition that tells them apart may be missing. Equal values may be shown once. Among all 5,500 compounds or so, about 2,000 (36%) were called active. Not shown: some 18% with an inconclusive outcome. No stated cut-off is given here; in the data, active means normalized growth mostly below about 0.91 (no sharp cut-off); inconclusive means no clear call, values can overlap the other calls; inactive means mostly above about 0.92. The list shows a part of the results.

Assay: chemical genetic growth profiling, strain panel (AID 1159580);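 further: tested at 20 µM; growth read once vehicle control cultures reached saturation at 30 °C; 1 = growth at the plate median or of vehicle wells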
Conditions: growth OD

Measured: normalized growth

CC(CCc1ccccc1)NC(C)C(O)c1ccc(O)cc1 (stereo not given)
inactive: S. cerevisiae deletion strains, locus YJR075W, strain HOC1, stronger effect = lower value 1.01 | S. cerevisiae deletion strains, locus YKL009W, strain mrt4, stronger effect = lower value 0.988 | S. cerevisiae deletion strains, locus YKL068W, stronger effect = lower value 0.987 | S. cerevisiae deletion strains, locus YKL085W, strain MDH1 (second series), stronger effect = lower value 0.997 | S. cerevisiae deletion strains, locus YKL085W, strain MDH1, stronger effect = lower value 0.997 | S. cerevisiae deletion strains, locus YKL160W, strain elf1, stronger effect = lower value 1 | S. cerevisiae deletion strains, locus YKL190W, strain CNB1, stronger effect = lower value 0.99 | S. cerevisiae deletion strains, locus YKR001C, strain vps1, stronger effect = lower value 0.97 | S. cerevisiae deletion strains, locus YKR026C, strain gcn3, stronger effect = lower value 1 | S. cerevisiae deletion strains, locus YKR091W, strain srl3, stronger effect = lower value 1 | S. cerevisiae deletion strains, locus YLL001W, strain dnm1, stronger effect = lower value 1.01 | S. cerevisiae deletion strains, locus YLL026W, stronger effect = lower value 1 | S. cerevisiae deletion strains, locus YLL041C, strain sdh2, stronger effect = lower value 0.999 | S. cerevisiae deletion strains, locus YLR027C, strain aat2, stronger effect = lower value 0.994 | S. cerevisiae deletion strains, locus YLR039C, strain RIC1, stronger effect = lower value 1.01 | S. cerevisiae deletion strains, locus YLR058C, strain SHM2, stronger effect = lower value 0.976 | S. cerevisiae deletion strains, locus YLR102C, strain apc9, stronger effect = lower value 0.99 | S. cerevisiae deletion strains, locus YLR113W, strain HOG1, stronger effect = lower value 0.995 | S. cerevisiae deletion strains, locus YLR221C, strain rsa3, stronger effect = lower value 1.02 | S. cerevisiae deletion strains, locus YLR258W, strain gsy2, stronger effect = lower value 1 | S. cerevisiae deletion strains, locus YLR262C, strain YPT6 (second series), stronger effect = lower value 0.96 | S. cerevisiae deletion strains, locus YLR262C, strain YPT6, stronger effect = lower value 0.99 | S. cerevisiae deletion strains, locus YLR268W, strain sec22, stronger effect = lower value 1.04 | S. cerevisiae deletion strains, locus YLR320W, strain mms22, stronger effect = lower value 1.02 | S. cerevisiae deletion strains, locus YLR330W, strain CHS5, stronger effect = lower value 0.997 | S. cerevisiae deletion strains, locus YLR342W, strain FKS1 (second series), stronger effect = lower value 1.01 | S. cerevisiae deletion strains, locus YLR342W, strain FKS1, stronger effect = lower value 1 | S. cerevisiae deletion strains, locus YLR357W, strain rsc2, stronger effect = lower value 0.983 | S. cerevisiae deletion strains, locus YLR370C, strain arc18, stronger effect = lower value 1 | S. cerevisiae deletion strains, locus YLR371W, strain rom2, stronger effect = lower value 0.974 | S. cerevisiae deletion strains, locus YLR384C, strain iki3, stronger effect = lower value 1.01 | S. cerevisiae deletion strains, locus YLR418C, strain cdc73, stronger effect = lower value 0.997 | S. cerevisiae deletion strains, locus YML016C, strain PPZ1, stronger effect = lower value 0.993 | S. cerevisiae deletion strains, locus YML032C, strain rad52, stronger effect = lower value 1 | S. cerevisiae deletion strains, locus YML120C, strain ndi1, stronger effect = lower value 1.01 | S. cerevisiae deletion strains, locus YML124C, strain tub3, stronger effect = lower value 0.982 | S. cerevisiae deletion strains, locus YMR058W, strain fet3, stronger effect = lower value 0.998 | S. cerevisiae deletion strains, locus YMR078C, strain ctf18, stronger effect = lower value 0.987 | S. cerevisiae deletion strains, locus YMR125W, strain sto1, stronger effect = lower value 1.01 | S. cerevisiae deletion strains, locus YMR129W, stronger effect = lower value 0.984 | S. cerevisiae deletion strains, locus YMR205C, strain PFK2, stronger effect = lower value 1.02 | S. cerevisiae deletion strains, locus YMR223W, strain ubp8, stronger effect = lower value 0.989 | S. cerevisiae deletion strains, locus YMR231W, strain pep5, stronger effect = lower value 1 | S. cerevisiae deletion strains, locus YMR263W, strain SAP30, stronger effect = lower value 1.01 | S. cerevisiae deletion strains, locus YMR307W, strain GAS1, stronger effect = lower value 1.05 | S. cerevisiae deletion strains, locus YNL067W, strain RPL9B, stronger effect = lower value 0.995 | S. cerevisiae deletion strains, locus YNL071W, strain lat1, stronger effect = lower value 0.999 | S. cerevisiae deletion strains, locus YNL128W, strain TEP1, stronger effect = lower value 1.01 | S. cerevisiae deletion strains, locus YNL153C, strain GIM3, stronger effect = lower value 1 | S. cerevisiae deletion strains, locus YNL175C, strain NOP13, stronger effect = lower value 1.01 | S. cerevisiae deletion strains, locus YNL183C, strain NPR1, stronger effect = lower value 0.944 | S. cerevisiae deletion strains, locus YNL197C, strain WHI3, stronger effect = lower value 1.01 | S. cerevisiae deletion strains, locus YNL209W, strain ssb2, stronger effect = lower value 1 | S. cerevisiae deletion strains, locus YNL224C, strain SQS1, stronger effect = lower value 1.01 | S. cerevisiae deletion strains, locus YNL233W, strain BNI4, stronger effect = lower value 0.992 | S. cerevisiae deletion strains, locus YNL248C, strain rpa49, stronger effect = lower value 0.991 | S. cerevisiae deletion strains, locus YNL250W, strain rad50, stronger effect = lower value 0.986 | S. cerevisiae deletion strains, locus YNL271C, strain bni1, stronger effect = lower value 0.994 | S. cerevisiae deletion strains, locus YNL298W, strain CLA4, stronger effect = lower value 1.01 | S. cerevisiae deletion strains, locus YNL307C, strain MCK1, stronger effect = lower value 0.987 | S. cerevisiae deletion strains, locus YNL322C, strain KRE1 (second series), stronger effect = lower value 1.01 | S. cerevisiae deletion strains, locus YNL322C, strain KRE1, stronger effect = lower value 0.994 and 0.998 | S. cerevisiae deletion strains, locus YNR049C, strain mso1, stronger effect = lower value 1 | S. cerevisiae deletion strains, locus YNR052C, strain pop2, stronger effect = lower value 1 | S. cerevisiae deletion strains, locus YOL006C, strain TOP1, stronger effect = lower value 0.948 | S. cerevisiae deletion strains, locus YOL012C, strain htz1 1.21 | S. cerevisiae deletion strains, locus YOL147C, strain pex11, stronger effect = lower value 0.99 | S. cerevisiae deletion strains, locus YOR001W, strain rrp6, stronger effect = lower value 0.989 | S. cerevisiae deletion strains, locus YOR061W, strain CKA2, stronger effect = lower value 0.962 | S. cerevisiae deletion strains, locus YOR069W, strain VPS5, stronger effect = lower value 0.996 | S. cerevisiae deletion strains, locus YOR070C, strain gyp1, stronger effect = lower value 0.999 | S. cerevisiae deletion strains, locus YOR080W, strain dia2, stronger effect = lower value 0.994 | S. cerevisiae deletion strains, locus YOR083W, strain WHI5 (second series), stronger effect = lower value 1.01 | S. cerevisiae deletion strains, locus YOR083W, strain WHI5, stronger effect = lower value 1 | S. cerevisiae deletion strains, locus YOR106W, strain vam3, stronger effect = lower value 0.985 | S. cerevisiae deletion strains, locus YOR136W, strain idh2, stronger effect = lower value 0.988 | S. cerevisiae deletion strains, locus YOR144C, strain elg1, stronger effect = lower value 0.992 | S. cerevisiae deletion strains, locus YOR184W, strain ser1, stronger effect = lower value 0.99 | S. cerevisiae deletion strains, locus YOR231W, strain MKK1, stronger effect = lower value 1.02 | S. cerevisiae deletion strains, locus YOR265W, strain rbl2, stronger effect = lower value 1.01 | S. cerevisiae deletion strains, locus YOR270C, strain vph1, stronger effect = lower value 0.979 | S. cerevisiae deletion strains, locus YOR290C, strain snf2, stronger effect = lower value 1.01 | S. cerevisiae deletion strains, locus YOR316C, strain cot1, stronger effect = lower value 0.995 | S. cerevisiae deletion strains, locus YPL051W, strain arl3, stronger effect = lower value 1.02 | S. cerevisiae deletion strains, locus YPL078C, strain atp4, stronger effect = lower value 1 | S. cerevisiae deletion strains, locus YPL106C, strain sse1, stronger effect = lower value 0.977 | S. cerevisiae deletion strains, locus YPL240C, strain hsp82, stronger effect = lower value 1 | S. cerevisiae deletion strains, locus YPL241C, strain CIN2, stronger effect = lower value 0.997 | S. cerevisiae deletion strains, locus YPL256C, strain CLN2, stronger effect = lower value 0.969 | S. cerevisiae deletion strains, locus YPR119W, strain clb2, stronger effect = lower value 0.981 | S. cerevisiae deletion strains, locus YPR141C, strain kar3, stronger effect = lower value 0.976 | S. cerevisiae deletion strains, locus YPR163C, strain tif3, stronger effect = lower value 0.986 | S. cerevisiae deletion strains, locus YPR167C, strain met16, stronger effect = lower value 0.989 | S. cerevisiae deletion strains, strain wtn01, stronger effect = lower value 1 | S. cerevisiae strains, strain wild type, stronger effect = lower value 0.995
